Test results as given in the supplement of paper PMC6555819.

Legend:
Assay in all cases: PBM binding z-score (relative to random genomic background probes); higher = stronger binding; sequences stand for … in GC…GCGATTGACAGCGTAGAATGAAGG
[1] = tested on: FXR:RXRa (NR concentration 270 nM, RXRa partner concentration 90 nM)
In short: (§1)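 Scanned fluorescence from custom Agilent 4×180K protein-binding microarrays was regression-normalized. Binding z-scores use random background probes as reference. Ligand-free nuclear receptor dimers were incubated on the arrays for 1 h and detected with antibodies against each partner (one per run).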

[2] = tested on: LXRa:RXRa (NR concentration 270 nM, RXRa partner concentration 90 nM)
In short: as §1

[3] = tested on: LXRa homodimer (NR concentration 270 nM)
In short: as §1

[4] = tested on: LXRb:RXRa (NR concentration 270 nM, RXRa partner concentration 90 nM)
In short: as §1

[5] = tested on: LXRb homodimer (NR concentration 270 nM)
In short: as §1

[6] = tested on: PPARa:RXRa (NR concentration 270 nM, RXRa partner concentration 90 nM)
In short: as §1

[7] = tested on: PPARg:RXRa (NR concentration 180 nM, RXRa partner concentration 90 nM)
In short: as §1

[8] = tested on: PPARg:RXRa 270nM:90nM, anti-RXR (NR concentration 270 nM, RXRa partner concentration 90 nM)
In short: as §1

[9] = tested on: PPARg:RXRa 30nM:10nM, anti-RXR (NR concentration 30 nM, RXRa partner concentration 10 nM)
In short: as §1

[10] = tested on: PPARg:RXRa 90nM:30nM, anti-RXR (NR concentration 90 nM, RXRa partner concentration 30 nM)
In short: as §1

[11] = tested on: PPARg:RXRa DBDmut IVT, anti-RXR (DBD mutation: RXRa K156A/R161A, NR concentration 270 nM, RXRa partner concentration 90 nM)
In short: as §1

[12] = tested on: PPARg:RXRa IVT, anti-PPARg (NR concentration 270 nM, RXRa partner concentration 90 nM)
In short: as §1

[13] = tested on: PPARg DBDmut:RXRa IVT, anti-PPARg (DBD mutation: PPARg1 K132A/R137A, NR concentration 270 nM, RXRa partner concentration 90 nM)
In short: as §1

[14] = tested on: PPARg DBDmut IVT, anti-PPARg (DBD mutation: PPARg1 K132A/R137A, NR concentration 270 nM)
In short: as §1

[15] = tested on: PPARg homodimer (NR concentration 180 nM)
In short: as §1

[16] = tested on: PXR:RXRa (NR concentration 270 nM, RXRa partner concentration 90 nM)
In short: as §1

[17] = tested on: PXR homodimer (NR concentration 270 nM)
In short: as §1

[18] = tested on: RARa:RXR (NR concentration 270 nM, RXRa partner concentration 90 nM)
In short: as §1

[19] = tested on: RARa homodimer (NR concentration 270 nM)
In short: as §1

[20] = tested on: RARb:RXRa (NR concentration 270 nM, RXRa partner concentration 90 nM)
In short: as §1

Row | Sequence | PBM binding z-score [1] | PBM binding z-score [2] | PBM binding z-score [3] | PBM binding z-score [4] | PBM binding z-score [5] | PBM binding z-score [6] | PBM binding z-score [7] | PBM binding z-score [8] | PBM binding z-score [9] | PBM binding z-score [10] | PBM binding z-score [11] | PBM binding z-score [12] | PBM binding z-score [13] | PBM binding z-score [14] | PBM binding z-score [15] | PBM binding z-score [16] | PBM binding z-score [17] | PBM binding z-score [18] | PBM binding z-score [19] | PBM binding z-score [20]
1 | AGAATGAGGTTATACGTAGATCAAGGAAGAAAGT | 2.5 | 2.22 | 0.0848 | 1.72 | 0.172 | 3.25 | 2.25 | 2.12 | 0.826 | 1.62 | 4.05 | 2.17 | 1.37 | 0.946 | 1.39 | 1.25 | 0.179 | 1.97 | 0.408 | 1.58
2 | CCTATTAGTTGACCAAAAGGGCAACCGAAGCTCG | 0.908 | 0.905 | 0.816 | 1.02 | 0.763 | 1.5 | 0.545 | 1.52 | 0.286 | 1.18 | 0.681 | 1.22 | -0.0971 | 1.05 | 2.38 | 1.09 | 0.687 | 1.37 | 1.39 | 2.51
3 | CGAACTAGGTCATACAGGACAGTGAATACATTGA | 3.71 | 2.61 | 0.562 | 1.97 | 0.184 | 4.67 | 7.62 | 6.24 | 3.84 | 5.74 | 8.15 | 8.47 | 4.73 | 2 | 1.93 | 1.48 | 0.551 | 2 | 0.758 | 3.5
4 | GGAACGAGGGCAACTTGATAGCAGAGTTTGATGG | 0.815 | 0.375 | -0.472 | 0.468 | -0.203 | 1.53 | 1.63 | 1.28 | -0.0805 | 0.883 | 4.45 | 3.29 | 0.236 | 0.0207 | 0.796 | 0.872 | 0.418 | 0.629 | 0.251 | 2.72
5 | CCGACTGGGGCAGAAAGGTTATCATACCATCCGG | 0.492 | 0.483 | 0.0667 | 0.849 | -0.748 | 2.05 | 1.7 | 2.27 | 0.694 | 2.13 | 1.78 | 1.73 | -1.01 | -1.06 | 0.664 | 0.873 | 0.149 | 1.85 | -0.196 | 1.68
6 | TCTATTAGTTGATTAGGGCAACCCAAACAGCGGA | 0.851 | 0.543 | 0.334 | 0.826 | 0.771 | 1.09 | 0.509 | 1.97 | 3.86 | 2.89 | 1.83 | 1.56 | 1.32 | 1.89 | 0.811 | 0.65 | 0.299 | 0.776 | 1.44 | 0.917
7 | ACGATTAGTTGAGACGAGGGCAACCGATAGGTTG | 0.116 | -0.256 | -0.3 | -0.292 | -0.463 | 0.252 | 0.533 | -0.0475 | -0.114 | -0.534 | -0.118 | 0.112 | 0.232 | -0.573 | 0.155 | 1.11 | 0.466 | 0.874 | 0.365 | 0.555
8 | AGAACGAGGGCACGCTGAGTTAATAGCAGAGTAG | 0.956 | 0.697 | -0.612 | 0.378 | -1.03 | 1.99 | 2.22 | 1.65 | 0.0968 | 1.08 | 4.13 | 3.9 | -0.114 | 0.0711 | 0.0693 | 1.38 | -0.237 | 0.718 | -0.564 | 2.52
9 | TGAATGAGGTTAGAAGATCAGGGAACGTTGCAAA | 0.452 | 0.337 | -0.383 | 0.0743 | -0.188 | 1.59 | 0.84 | 1.29 | 0.759 | 0.966 | 0.481 | 1.07 | 0.215 | 0.423 | 0.0749 | 0.145 | -0.0637 | 0.485 | 0.14 | 0.954
10 | ATCTCTAGGTAAAAGGTCAGTGAATCCCGAGGAT | 3.03 | 3.55 | 1.43 | 3.07 | 1.09 | 6.09 | 9.92 | 8.92 | 8.03 | 9.78 | 3.67 | 5.64 | 1.49 | 2.13 | 2.81 | 3.49 | 0.63 | 4.68 | 1.9 | 4.56
11 | CCAGACAGGTGAGAAGGTTACTCAGCCTCGATTA | 0.207 | 0.568 | -0.0205 | 0.724 | -0.277 | 1.54 | 0.536 | 0.872 | 0.0606 | 0.56 | 0.947 | 1.04 | -0.652 | -0.801 | 1.03 | 0.441 | 0.133 | 1.23 | 0.46 | 1.36
12 | TCTTGTAGATCAATAGAGGTTTAGAAAGTGCGCT | 0.391 | 0.283 | -0.272 | 0.00462 | -0.299 | 0.237 | -0.452 | 1.23 | 2.5 | 1.69 | 1.65 | 0.249 | 0.996 | 0.224 | -0.539 | 0.49 | -0.0138 | 0.588 | 0.0314 | -0.311
13 | CTTACTGGGCCATCAGGTCATTGATATCAACGTT | 1.85 | 1.35 | 1.05 | 1.68 | 0.217 | 3.84 | 4.85 | 5.22 | 2.74 | 4.87 | 6.66 | 6.83 | 2.49 | 2.61 | 1.66 | 1.94 | 0.966 | 2.45 | 0.185 | 2.26
14 | GCTCGGAGGACAAGGTCAGTGCTTTGTCCGTAGA | 1.54 | 1.23 | -0.17 | 1.09 | -0.53 | 1.94 | 0.00556 | 1.33 | -0.784 | 0.326 | -0.0896 | 0.926 | -1.08 | -0.85 | 0.917 | 1.43 | -0.565 | 1.37 | -1.15 | 3.46
15 | ATATGTAGGTTACTTCCGGGTCATTCAGGCTATG | 2.58 | 5.79 | 2 | 3.81 | 1.01 | 4.23 | 5.4 | 4.83 | 2.21 | 4.06 | 7.27 | 7 | 2.25 | 1.76 | 2.39 | 3.68 | 1.81 | 3.76 | 0.485 | 2.36
